Results published in PubChem BioAssay.
Several values for one entry are separate records, joined by “and”; a condition that tells them apart may be missing. Equal values may be shown once. For part of these data: Potency and affinity values are given separately. Activity calls are given as the source filed them.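 Rule for the calls, unless noted: active = thallium flux through the channel raised or lowered by more than 3 SD from vehicle-only wells, actives on both sides; inactive = the rest.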

Columns and labels:
[1] = compounds altering viability of human ES cells (AID 493140; call rule not given here;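 note: cells exposed to compounds for four days before counting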); details: human embryonic stem cell survival screen; stronger effect = higher value
[2] = P. berghei load reduction in hepatocytes – cell-based, HepG2, luciferase luminescence, HepG2 viability, primary screen (AID 624349; in the data active = parasite load remaining mostly below about 12%, no sharp cut-off; inactive = mostly above about 10%;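 note: 100% = mean of DMSO negative control wells on the same plate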); details: P. berghei liver stage in HepG2, luciferase luminescence, concentration not given here; parasite load remaining: stronger effect = lower value; viability: measured here: HepG2 viability without parasites
[3] = signal quenchers or enhancers, Cy5 substrate/SSB – biochemical, NIH Clinical Collection, E. coli SSB, artefact control for HCV NS3 helicase inhibitor project (AID 743268; call rule not given here); details: Cy5-oligo bound E. coli SSB, fluorescence interference
[4] = galactose survival enhancers in mitochondrial complex I cybrids – cell-based, galactose medium, ATP luminescence, primary screen (AID 1645843;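 active = z-score of at least 1.8 in each of two replicates, scored against plate mean and spread of sample wells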;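 note: positive z means more ATP and so rescue of galactose-driven cybrid death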); details: complex I mutant cybrid cells, 72 h, stronger effect = higher value
[5] = tested on: F380Y/beta1; assay: BK channel mutant inhibitors and activators – cell-based, U2OS BacMam, thallium flux, beta subunits, selectivity assay, profiling panel (AID 1259406); details: U2OS BacMam BK variants, at 30 µM;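 note: initial slope of Thallos dye fluorescence rise after thallium is added; log ratio against the mean of 0.3% DMSO vehicle wells on the same plate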
[6] = tested on: F380Y/beta4; assay: as above; details: U2OS BacMam BK variants, at 30 µM
[7] = tested on: R275C; assay: as above; details: U2OS BacMam BK variants, at 30 µM
[8] = tested on: R275C/beta1; assay: as above; details: U2OS BacMam BK variants, at 30 µM
[9] = tested on: R275C/beta2Delta; assay: as above; details: U2OS BacMam BK variants, at 30 µM
[10] = tested on: R275C/beta4; assay: as above; details: U2OS BacMam BK variants, at 30 µM
[11] = tested on: R275C/Slo1WT/beta2; assay: as above; details: U2OS BacMam BK variants, at 30 µM
[12] = blockers of polyQ-driven CASP3 activation – cell-based (AID 1583); details: polyglutamine-induced caspase-3 activation, cell assay; stronger effect = higher value; concentration not given here
[13] = yeast 75Q aggregation reduction – 75Q-TubU reporter (AID 1593); details: Yeast 75Q polyglutamine aggregation reporter
[14] = restoration of touch response, mutant HTT neurons – whole organism, C. elegans mechanosensory neurons, N-terminal huntingtin (AID 1599); details: C. elegans polyQ-huntingtin mechanosensory neurons, stronger effect = higher value
[15] = blockers of cytochrome c efflux from mitochondria – biochemical, purified mitochondria (AID 1603); details: stronger effect = lower value;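 note: mouse liver mitochondria challenged with calcium chloride; signal normalized to the plate average as 100%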
[16] = polyglutamine aggregate formation blockers (AID 1604); details: polyglutamine-induced protein aggregation inhibition assay; stronger effect = higher value; tested at 2.5 µM
[17] = glutamate transport activators, MN-1 cells, MN-1 cell line (AID 1612); details: MN-1 motor neuron cells, stronger effect = higher value;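 note: tested at 1 µM final; 0% = mean of DMSO vehicle wells on each plate; positive means more glutamate uptake than control and negative means less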
[18] = 75Q-TubH aggregate inhibition, S. cerevisiae, yeast (AID 1616); details: S. cerevisiae 75Q-TubH polyglutamine aggregation suppression; stronger effect = higher value
[19] = modulation of C. elegans fzo-1 (AID 1259413; call rule not given here;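 note: fzo-1 mutant C. elegans worms in liquid wells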); details: C. elegans fzo-1 modulator screen, mean read-out; stronger effect = higher value

## C#C[C@]1(O)CC[C@H]2[C@@H]3CCC4=CC(=O)CC[C@@H]4[C@H]3CC[C@@]21CC
[1]
  survival: 3.67 (inactive)
[2]
  parasite load remaining: 51.8% (inactive) and 75.6% (inactive) and 14.7% (inactive)
  viability: 93.6% and 73.1% and 73.5%
[3]
  fluorescence ratio: 1.02 (inactive)
[4]
  z-score: 0.335 (inactive)
[5]
  log fold change Tl+ flux: 0.149 (active)
[6]
  log fold change Tl+ flux: -0.00261 (inactive)
[7]
  log fold change Tl+ flux: -0.0255 (inactive)
[8]
  log fold change Tl+ flux: 0.00999 (inactive)
[9]
  log fold change Tl+ flux: -0.0278 (inactive)
[10]
  log fold change Tl+ flux: -0.0556 (inactive)
[11]
  log fold change Tl+ flux: -0.0344 (inactive)

## CCCCc1oc2ccccc2c1C(=O)c1cc(I)c(OCCN(CC)CC)c(I)c1
[12]
  inhibition: 18.6%
[13]
  score: -1.49
[14]
  rescue above control: 0.17
[15]
  cytochrome c release ratio: 0.79
[16]
  inhibition of aggregation: 28.8%
[17]
  glutamate uptake change: 11.2%
[18]
  aggregation suppression score: -0.303
[1]
  survival: 3.5 (inactive)
[3]
  fluorescence ratio: 0.96 (inactive)
[19]
  mean signal: 244 (inactive)
[4]
  z-score: -1.52 (inactive) and -1.44 (inactive) and -1.87 (inactive)

## Cc1c(OCC(F)(F)F)ccnc1CS(=O)c1nc2ccccc2[nH]1 (centres undefined)
[12]
  inhibition: -8.62%
[13]
  score: 0
[14]
  rescue above control: 4.9
[15]
  cytochrome c release ratio: 0.73
[16]
  inhibition of aggregation: 29.4%
[17]
  glutamate uptake change: -0.46%
[18]
  aggregation suppression score: -0.00244
[1]
  survival: 14.6 (inactive)
[3]
  fluorescence ratio: 0.95 (inactive)
[19]
  mean signal: 250 (inactive)
[4]
  z-score: -1.12 (inactive) and -0.8 (inactive) and -0.405 (inactive)

## CNC(=O)Oc1ccc2c(c1)[C@]1(C)CCN(C)[C@@H]1N2C
[12]
  inhibition: 8.95%
[13]
  score: 1.22
[14]
  rescue above control: 1.05
[15]
  cytochrome c release ratio: 1.08
[16]
  inhibition of aggregation: 39.4%
[17]
  glutamate uptake change: -18.2%
[18]
  aggregation suppression score: 1.03
[1]
  survival: 7.25 (inactive)
[4]
  z-score: -0.835 (inactive) and -0.865 (inactive)

## COc1cc2nc(N3CCN(C(=O)c4ccco4)CC3)nc(N)c2cc1OC
[12]
  inhibition: 16.5%
[13]
  score: 1.21
[14]
  rescue above control: -0.41
[15]
  cytochrome c release ratio: 1.07
[16]
  inhibition of aggregation: 70.4%
[17]
  glutamate uptake change: -22.2%
[18]
  aggregation suppression score: 1.01
[1]
  survival: 0.667 (inactive)
[19]
  mean signal: 236 (inactive)
[7]
  log fold change Tl+ flux: -0.0502 (inactive)
[8]
  log fold change Tl+ flux: -0.0587 (inactive)
[9]
  log fold change Tl+ flux: -0.0145 (inactive)

## CC(=O)OCC(=O)[C@@]12OC(C)(C)O[C@@H]1C[C@H]1[C@@H]3C[C@H](F)C4=CC(=O)C=C[C@]4(C)[C@@]3(F)[C@@H](O)C[C@@]12C
[1]
  survival: 3.25 (inactive)
[2]
  parasite load remaining: 84.8% (inactive) and 108% (inactive)
  viability: 105% and 96.2%
[3]
  fluorescence ratio: 1.05 (inactive)
[4]
  z-score: 0.355 (inactive)
[5]
  log fold change Tl+ flux: 0.0412 (inactive)
[6]
  log fold change Tl+ flux: 0.048 (inactive)
[7]
  log fold change Tl+ flux: -0.038 (inactive)
[8]
  log fold change Tl+ flux: -0.00722 (inactive)
[9]
  log fold change Tl+ flux: -0.0403 (inactive)
[10]
  log fold change Tl+ flux: 0.0407 (inactive)
[11]
  log fold change Tl+ flux: 0.0498 (inactive)

## Fc1ccc([C@@H]2CCNC[C@H]2COc2ccc3c(c2)OCO3)cc1
[3]
  fluorescence ratio: 1 (inactive)
[19]
  mean signal: 159 (inactive)
[4]
  z-score: -1.38 (inactive) and -0.63 (inactive) and -1.71 (inactive)

## CC(=O)O[C@]1(C(C)=O)CC[C@H]2[C@@H]3C=C(C)C4=CC(=O)CC[C@]4(C)[C@H]3CC[C@@]21C
[1]
  survival: 3.08 (inactive)
[2]
  parasite load remaining: 111% (inactive) and 60.7% (inactive) and 27.2% (inactive)
  viability: 93.3% and 69.6% and 81%
[3]
  fluorescence ratio: 1.01 (inactive)
[4]
  z-score: 0.025 (inactive)
[5]
  log fold change Tl+ flux: 0.018 (inactive)
[6]
  log fold change Tl+ flux: -0.0433 (inactive)
[7]
  log fold change Tl+ flux: -0.0376 (inactive)
[8]
  log fold change Tl+ flux: 0.00523 (inactive)
[9]
  log fold change Tl+ flux: -0.00852 (inactive)
[10]
  log fold change Tl+ flux: -0.0116 (inactive)
[11]
  log fold change Tl+ flux: 0.0254 (inactive)

## OCCN(CCO)c1nc(N2CCCCC2)c2nc(N(CCO)CCO)nc(N3CCCCC3)c2n1
[12]
  inhibition: -102%
[13]
  score: 1.27
[14]
  rescue above control: 18.2
[15]
  cytochrome c release ratio: 1.1
[16]
  inhibition of aggregation: 79.2%
[17]
  glutamate uptake change: 32%
[18]
  aggregation suppression score: 1.33
[1]
  survival: 34.4 (inactive)
[3]
  fluorescence ratio: 0.96 (inactive)
[19]
  mean signal: 298 (inactive)

## Nc1nc2ccc(OC(F)(F)F)cc2s1
[1]
  survival: 22.5 (inactive)
[3]
  fluorescence ratio: 0.95 (inactive)
[19]
  mean signal: 260 (inactive)

## O=C(c1ccccc1)c1ccc2n1CCC2C(=O)O (centres undefined)
[12]
  inhibition: 1.05%
[13]
  score: 1.22
[14]
  rescue above control: -3.9
[15]
  cytochrome c release ratio: 1.43
[16]
  inhibition of aggregation: 60.8%
[17]
  glutamate uptake change: 14.7%
[18]
  aggregation suppression score: 1.2
[1]
  survival: 2.17 (inactive)
[3]
  fluorescence ratio: 1.01 (inactive)
[19]
  mean signal: 231 (inactive)
[4]
  z-score: 0.335 (inactive) and 1.09 (inactive) and 0.445 (inactive)

## CCN(CC)CC(=O)Nc1c(C)cccc1C
[12]
  inhibition: -3.43%
[13]
  score: 1.56
[14]
  rescue above control: -0.5
[15]
  cytochrome c release ratio: 1.13
[16]
  inhibition of aggregation: 87%
[17]
  glutamate uptake change: 0.81%
[18]
  aggregation suppression score: 1.18
[1]
  survival: 23.2 (inactive)
[3]
  fluorescence ratio: 1.01 (inactive)
[19]
  mean signal: 257 (inactive)
[4]
  z-score: 0.01 (inactive) and 0.715 (inactive) and 0.48 (inactive)
[7]
  log fold change Tl+ flux: -0.00245 (inactive)
[8]
  log fold change Tl+ flux: -0.022 (inactive)
[9]
  log fold change Tl+ flux: 0.00392 (inactive)

## COc1ccc2c(c1)c(CC(=O)O)c(C)n2C(=O)c1ccc(Cl)cc1
[12]
  inhibition: 24.4%
[13]
  score: -1.46
[14]
  rescue above control: -5.76
[15]
  cytochrome c release ratio: 0.82
[16]
  inhibition of aggregation: -6.06%
[17]
  glutamate uptake change: 7.33%
[18]
  aggregation suppression score: 0.0101
[1]
  survival: 13.2 (inactive)
[3]
  fluorescence ratio: 1.02 (inactive)
[19]
  mean signal: 244 (inactive)
[7]
  log fold change Tl+ flux: 0.074 (inactive)
[8]
  log fold change Tl+ flux: 0.196 (active)
[9]
  log fold change Tl+ flux: 0.128 (active)

## CC(=O)OCC(=O)[C@@]1(O)CC[C@H]2[C@@H]3CCC4=CC(=O)C=C[C@]4(C)[C@H]3[C@@H](O)C[C@@]21C
[2]
  parasite load remaining: 83.8% (inactive)
  viability: 90.8%
[3]
  fluorescence ratio: 0.95 (inactive)
[4]
  z-score: 0.085 (inactive)
[5]
  log fold change Tl+ flux: 0.0202 (inactive)
[6]
  log fold change Tl+ flux: 0.0608 (inactive)
[7]
  log fold change Tl+ flux: -0.0254 (inactive)
[8]
  log fold change Tl+ flux: 0.0604 (inactive)
[9]
  log fold change Tl+ flux: 0.0146 (inactive)
[10]
  log fold change Tl+ flux: 0.0243 (inactive)
[11]
  log fold change Tl+ flux: 0.0458 (inactive)
